Results on nine compounds are retold here after PubChem BioAssay (Tox21).

A number with no mark means an inactive call. Results filed as inconclusive are left out. Calls of active or inactive are those of the source. Unless noted, calls follow the shape of the dose curve; as a rule, active = well fitted curve in the direction sought with a large enough effect in the repeat runs; inconclusive = weak or mixed curves; inactive = no such curve, though single readings can be large; an effect the other way counts as inactive or inconclusive.

Test [1] in a line: qHTS RealTime-Glo MT Cell Viability Assay in HEK293 cells - 0 hour (AID 1224880). Also: top concentration of the series differs between compounds; nearly all actives have a fitted effect of over 45% in size. The method, boiled down:
(§1)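 600 cells/well were plated with the nonlytic NanoLuc/prosubstrate reagent, pre-incubated 5 h, then given 23 nL of compound in DMSO. Incubation at 37 C for 40 h, with luminescence from viable-cell-reduced substrate read repeatedly from 0 h.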
A general note: Quantitative high-throughput screening tests each substance at several concentrations.

Test [2] is described as follows: A CellTox Green Cytotoxicity Assay to monitor cytotoxicity in HEK293 cells - 32 hour (AID 1224881). Also: nearly all actives have a fitted effect of over 40% in size. Also: potency is read from the fitted curve at half-maximal effect. The gist of the method:
(§2)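 HEK293 cells, 600/well, were preincubated 5 hours and then exposed to compounds at 37 C for up to 40 hours. A cell-impermeant cyanine dye staining dead-cell DNA was read by fluorescence at 0, 8, 16, 24, 32 and 40 h time points.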

Test [3] can be described thus: A CellTox Green Cytotoxicity Assay to monitor cytotoxicity in HepG2 cells - 32 hour (AID 1224883). Also: nearly all actives have a fitted effect of over 50% in size. Also: potency is read from the fitted curve at half-maximal effect. The gist of the method: (§3)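 HepG2 cells, 600/well, preincubated 5 h with CellTox Green dye, then exposed to Tox21 compounds in DMSO at 37 C for up to 40 h. Dead-cell DNA fluorescence read at the indicated time point.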
A short description of test [4]: A CellTox Green Cytotoxicity Assay to monitor cytotoxicity in HEK293 cells - 8 hour (AID 1224884). Also: nearly all actives have a fitted effect of over 35% in size. Also: potency is read from the fitted curve at half-maximal effect. The method, boiled down:
as §2

A short description of test [5]: qHTS RealTime-Glo MT Cell Viability Assay in HepG2 cells - 16 hour (AID 1224885). Also: nearly all actives have a fitted effect of over 50% in size. The method, boiled down:
(§4)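 Compound treatment began 5 h after plating HepG2 cells (600/well) with NanoLuc luciferase and prosubstrate. Plates stayed at 37 C for 40 h; luminescence was captured at six time points, 0 h through 40 h.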

Test [6] in a line: qHTS RealTime-Glo MT Cell Viability Assay in HEK293 cells - 24 hour (AID 1224886). Also: top concentration of the series differs between compounds; nearly all actives have a fitted effect of over 50% in size. The gist of the method:
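Quantitative high-throughput screen of the Tox21 10K library in HEK293: cells and RealTime-Glo reagents plated together, compound added at 5 h, luminescence monitored through 40 h at 37 C.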

Test [7] in a line: qHTS RealTime-Glo MT Cell Viability Assay in HEK293 cells - 8 hour (AID 1224887). Also: top concentration of the series differs between compounds; nearly all actives have a fitted effect of over 50% in size. The method, boiled down:
as §1

A short description of test [8]: A CellTox Green Cytotoxicity Assay to monitor cytotoxicity in HEK293 cells - 16 hour (AID 1224888). Also: nearly all actives have a fitted effect of over 35% in size. Also: potency is read from the fitted curve at half-maximal effect. The gist of the method:
as §2

A short description of test [9]: qHTS RealTime-Glo MT Cell Viability Assay in HepG2 cells - 0 hour (AID 1224889). Also: nearly all actives have a fitted effect of over 50% in size. The method, boiled down:
as §4

A short description of test [10]: qHTS assay to identify small molecule antagonists of the androgen receptor (AR) signaling pathway using the MDA cell line in the presence of 0.5 nM R1881 - cell viability counter screen (AID 1259242). Also: nearly all actives have a fitted effect of over 45% in size. The gist of the method: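 MDA-kb2 cells (MMTV-luciferase, AR/GR responsive) were treated with compounds plus 0.5 nM R1881 (final) for 16 hr at 37C, 0% CO2. Viability was then read in the same wells as live-cell protease fluorescence (CellTiter-Fluor, 30 min).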

The target of test [11] is Estrogen receptor (Homo sapiens) (UniProt P03372). Nature of the test: qHTS assay to identify small molecule antagonists of the estrogen receptor alpha (ER-alpha) signaling pathway using the BG1 cell line in the presence of 0.1 nM 17-beta-estradiol (AID 1259244). Also: nearly all actives have a fitted effect of over 50% in size. The method, boiled down:
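VM7Luc4E2 cells (endogenous full-length ER-alpha, 4×ERE-luciferase), kept 5 days in phenol red-free, charcoal-stripped FBS medium; 4,000 cells/well. Compounds added with 0.1 nM (final) 17beta-estradiol, 22 hr at 37C; luminescence read with ONE-Glo after 30 min.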

The nature of test [12]: qHTS assay to identify small molecule HDAC inhibitors (AID 1259364). Also: top concentration of the series differs between compounds; nearly all actives have a fitted effect of over 45% in size. The gist of the method:
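Wild-type HCT-116 cells, plated overnight at 37 C, exposed to compounds 2 hr at 37 C; luminogenic HDAC-Glo substrate then added 30 min at room temperature. Luminescence reports relative endogenous class I/II HDAC activity.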

Test [13] in a line: qHTS assay to identify small molecule HDAC inhibitors - cell viability counter screen (AID 1259365). The method, boiled down: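 After overnight seeding at 1,500 cells per well, wild-type HCT-116 cultures took up compounds in DMSO for 2hr at 37 C. Viable cell content came from luminescence with CellTiter-Glo.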
Test [14] can be described thus: qHTS assay to identify small molecule agonists of the sonic hedgehog signaling (Shh) pathway - cell viability counter screen (AID 1259366). Also: nearly all actives have a fitted effect of over 50% in size. The method, boiled down:
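Same-well cytotoxicity read. Gli1-Luc reporter 3T3 cells; compounds 24hr, 37C/5% CO2; CellTiter-Fluor fluorescence.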

A short description of test [15]: qHTS assay to identify small molecule antagonists of the sonic hedgehog signaling (Shh) pathway - cell viability counter screen (AID 1259367). Also: nearly all actives have a fitted effect of over 55% in size. The method, boiled down: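 Using CellTiter-Fluor, viability of Gli1-Luc reporter 3T3 cells is read by fluorescence in the wells used for the Shh luciferase assay. Treatment lasts 23 hr with conditioned medium, then reagent 1 hr at 37C.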

Test [16] in a line: A CellTox Green Cytotoxicity Assay to monitor cytotoxicity in HepG2 cells - 8 hour (AID 1224890). Also: nearly all actives have a fitted effect of over 45% in size. Also: potency is read from the fitted curve at half-maximal effect. The gist of the method: as §3
Test [17] in a line: qHTS assay to identify small molecule phospholipidosis (PLD) inducers (AID 1259344; active = well fitted curve in the direction sought with a large enough effect; an effect the other way counts as inactive or inconclusive). The gist of the method: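 Fluorescent phospholipid staining (LipidTOX Red) measured by automated microscopy in fixed HepG2 cells after 24 h treatment; nuclei counterstained with Hoechst 33342; amiodarone as reference inducer.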
Test [18] in a line: qHTS assay to identify small molecule antagonists of the estrogen receptor alpha (ER-alpha) signaling pathway using the BG1 cell line in the presence of 0.1 nM 17-beta-estradiol - cell viability counter screen (AID 1259241). Also: nearly all actives have a fitted effect of over 40% in size. The method, boiled down: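 Estradiol-stimulated (0.1 nM) VM7Luc4E2 cells exposed to compounds 22 hr; viability measured by fluorescence of cleaved CellTiter-Fluor substrate after 30 min.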

The nature of test [19]: A CellTox Green Cytotoxicity Assay to monitor cytotoxicity in HepG2 cells - 0 hour (AID 1224882). Also: nearly all actives have a fitted effect of over 35% in size. The gist of the method: as §3
The target of test [20] is Androgen receptor (Homo sapiens) (UniProt P10275). Nature of the test: qHTS assay to identify small molecule antagonists of the androgen receptor (AR) signaling pathway using the MDA cell line in the presence of 0.5 nM R1881 (AID 1259243). Also: nearly all actives have a fitted effect of over 50% in size. The gist of the method:
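MDA-kb2 cells (MMTV-luciferase, responsive to AR and GR) at 3,000/well, rested 5 h at 37C, 0% CO2, then given compounds plus 0.5 nM R1881 (final) for 16 hr. Luciferase read with ONE-Glo after 30 min at room temperature.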

Estrogen receptor (Homo sapiens), sequence (P03372 whole entry, looked up): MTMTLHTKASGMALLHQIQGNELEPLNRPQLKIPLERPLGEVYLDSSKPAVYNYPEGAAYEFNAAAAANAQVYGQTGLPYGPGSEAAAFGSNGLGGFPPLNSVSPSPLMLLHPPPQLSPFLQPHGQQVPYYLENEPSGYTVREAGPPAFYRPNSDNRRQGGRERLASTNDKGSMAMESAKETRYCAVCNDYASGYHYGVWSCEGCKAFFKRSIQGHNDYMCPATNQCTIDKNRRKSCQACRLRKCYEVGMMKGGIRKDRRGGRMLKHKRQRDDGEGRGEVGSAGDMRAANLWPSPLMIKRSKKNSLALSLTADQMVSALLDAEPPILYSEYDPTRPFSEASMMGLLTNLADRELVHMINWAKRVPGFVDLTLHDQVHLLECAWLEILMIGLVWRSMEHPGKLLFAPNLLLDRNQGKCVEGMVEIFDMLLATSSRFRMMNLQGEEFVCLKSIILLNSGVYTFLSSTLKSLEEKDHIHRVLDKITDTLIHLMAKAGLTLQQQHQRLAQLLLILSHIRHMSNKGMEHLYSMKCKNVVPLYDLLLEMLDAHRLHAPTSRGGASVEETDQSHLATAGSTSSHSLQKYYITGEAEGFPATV
Androgen receptor (Homo sapiens), sequence (P10275 whole entry, looked up): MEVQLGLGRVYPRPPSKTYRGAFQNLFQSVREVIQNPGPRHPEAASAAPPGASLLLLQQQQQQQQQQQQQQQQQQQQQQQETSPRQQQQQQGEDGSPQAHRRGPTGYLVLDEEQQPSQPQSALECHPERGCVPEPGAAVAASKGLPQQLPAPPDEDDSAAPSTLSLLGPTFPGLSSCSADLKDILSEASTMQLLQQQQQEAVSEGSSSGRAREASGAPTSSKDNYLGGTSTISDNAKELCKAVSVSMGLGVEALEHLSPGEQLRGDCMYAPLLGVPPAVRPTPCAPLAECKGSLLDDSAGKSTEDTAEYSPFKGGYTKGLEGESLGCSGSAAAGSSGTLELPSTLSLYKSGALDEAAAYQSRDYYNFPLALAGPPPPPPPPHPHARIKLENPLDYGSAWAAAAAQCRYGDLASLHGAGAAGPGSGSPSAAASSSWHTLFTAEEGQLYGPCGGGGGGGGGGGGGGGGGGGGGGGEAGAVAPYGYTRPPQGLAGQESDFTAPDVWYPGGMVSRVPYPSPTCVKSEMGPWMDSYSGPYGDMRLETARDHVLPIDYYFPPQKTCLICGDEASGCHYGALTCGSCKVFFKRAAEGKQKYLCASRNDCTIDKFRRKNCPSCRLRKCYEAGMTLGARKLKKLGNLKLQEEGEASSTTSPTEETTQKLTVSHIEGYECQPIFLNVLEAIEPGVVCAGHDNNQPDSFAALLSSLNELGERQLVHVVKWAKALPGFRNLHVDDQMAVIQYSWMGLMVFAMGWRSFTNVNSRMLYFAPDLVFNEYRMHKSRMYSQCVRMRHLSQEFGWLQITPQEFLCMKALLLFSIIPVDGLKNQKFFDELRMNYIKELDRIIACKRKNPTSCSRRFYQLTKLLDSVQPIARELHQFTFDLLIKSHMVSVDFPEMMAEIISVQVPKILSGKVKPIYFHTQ

On to `c1cncc([C@@H]2CCCCN2)c1`, for which the compound was classed as inactive in [1], in [9] and in test [13]. For the same compound, the Potency entry in test [2], in test [3], in test [4], in [5], in test [6] and in [7] was “inactive” in each case. Further, the Potency result in test [8], in test [10], in [11], in test [12], in test [14] and in test [15] was “inactive” throughout.
For the compound `CCCN1CCC[C@@H]2Cc3nc(N)ncc3C[C@H]21`, the call in test [1], in test [9] and in test [13] was inactive. Further, the Potency was 16.9 µM (active) in test [2]; 21.3 µM (active) in test [3]; 19 µM (active) in test [4]; 19 µM (active) in [8]; 23.9 µM (active) in test [16]. The Potency result in test [5], in test [7], in test [10], in test [17], in [14] and in test [15] was “inactive” throughout.
For the compound `O=[N+]([O-])c1cccc(CCl)c1`, the result in [1], in [9], in [18] and in test [13] was inactive. In addition, the Potency result in test [2], in [3], in [4], in test [5], in [6] and in test [7] was “inactive” in each case. Besides, the Potency entry in test [8], in test [16], in test [10], in test [14] and in test [15] was “inactive” each time.
Take `CCC1(c2cccc(O)c2)CCCCN(C)C1` (centres undefined): the outcome in test [1], in test [9] and in [18] was inactive. Further, the Potency result in test [2], in test [4], in test [5], in test [7], in test [8] and in test [16] was “inactive” each time. In addition, the Potency result in test [10], in [17], in test [12] and in test [14] was “inactive” each time.
`C/C=C/CC#N`: the outcome in test [1], in [19], in [9], in [18] and in test [13] was inactive. For the same compound, the Potency result in test [3], in [5], in test [7], in [16], in test [10] and in [12] was “inactive” throughout. In addition, the Potency result in test [14] and in [15] was “inactive” in each case.
Consider `CCc1ccc(C2CCNCC2)cc1`, for which the Potency result in test [2], in [3], in test [4], in [5], in test [6] and in test [7] was “inactive” in each case. For the same compound, the Potency result in test [8], in test [16], in test [10], in test [20], in test [11] and in test [12] was “inactive” each time. Besides, the Potency entry in test [14] and in test [15] was “inactive” in each case. The compound was called inactive in test [19], in [9], in test [18] and in test [13].
Turning to `CC[C@H](N)c1ccccc1`, the compound was classed as inactive in [1], in [9] and in test [13]. Moreover, the Potency result in [2], in [3], in test [4], in test [5], in test [6] and in [7] was “inactive” in each case. For the same compound, the Potency entry in test [8], in test [16], in [10], in [20], in test [14] and in [15] was “inactive” throughout.
With `CC(C)NCC(O)c1ccc([N+](=O)[O-])cc1` (centres undefined), the call in [1], in test [9] and in test [13] was inactive. Moreover, the Potency entry in [2], in test [3], in test [4], in test [5], in test [6] and in test [7] was “inactive” throughout. For the same compound, the Potency entry in test [8], in test [16], in test [10], in test [17], in test [12] and in test [14] was “inactive” throughout. Besides, the Potency entry in [15] is “inactive”.
As to `CCSC(=O)Cl`, the outcome in [1], in test [9] and in test [13] was inactive. For the same compound, the Potency result in test [2], in [4], in test [5], in test [7], in test [8] and in test [16] was “inactive” in each case. For the same compound, the Potency result in test [10], in test [20], in [11], in [12], in test [14] and in test [15] was “inactive” in each case.
